Screening results as filed in PubChem.
ELG1 genotoxic – qHTS screen for small molecules that induce genotoxicity in human embryonic kidney (HEK293T) cells expressing luciferase-tagged ELG1 | HEK293T ELG1-luciferase reporter, luminescence, 16 h | Potency, µM (doses to about 46 µM), most hits filed as activators | 330,000 compounds, 1.3% hits; also: nearly all actives have a fitted effect of over 60% in size
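DMSO vehicle served as control against compound-treated ELG1-luciferase HEK293T cells; exposure lasted 16 hr at 37 °C and 5% CO2, followed by ONE-Glo luminescence detection after 30 min.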
SMN2 splice enh – qHTS Assay for Enhancers of SMN2 Splice Variant Expression | 210,000 compounds, 2.8% hits | Potency, µM (titrated, usually from 46.1 µM), actives largely listed as activators | AID 1458, 2008 | HEK293 SMN2-luciferase splicing reporter, luminescence, 30-36 h; also: nearly all actives have a fitted effect of over 55% in size
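qHTS luciferase splicing reporter: luminescence rises when SMN2 exon 7 is included in transfected HEK293 cells. Compound exposure lasted 30-36 h at 37C, with 4.5 mM final sodium butyrate as control, followed by a ONE-Glo read.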
NPC1 promoter act – qHTS Assay for NPC1 Promoter Activators; AID 485313, 2010; Huh7 NPC1 promoter luciferase reporter, 24 h; 320,000 compounds, 2.4% hits; Potency, µM (highest dose often 9.22 µM), most hits filed as activators; also: nearly all actives have a fitted effect of over 60% in size
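Luminescence read-out of NPC1 promoter-driven luciferase in stably transfected Huh7 cells; compounds delivered in DMSO and left 24 h at 37C, 5% CO2, qHTS titration format.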
Rab9 promoter act – qHTS Assay for Rab9 Promoter Activators; Huh7 Rab9 promoter-luciferase reporter, luminescence, 24 h; Potency, µM (doses to about 9.22 µM), hits mostly activators; 320,000 compounds, 2.8% hits; also: nearly all actives have a fitted effect of over 60% in size
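Huh7 reporter line, Rab9 promoter upstream of luciferase. Compound exposure 24 h at 37 °C in reduced-serum medium with 10% FBS. Read-out: luminescence.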
FLuc modulator – qHTS profiling assay for firefly luciferase inhibitor/activator using purifed enzyme and Km concentrations of substrates (counterscreen for miR-21 project); AID 588342, 2011; Potency, µM (doses to about 57.5 µM), actives largely listed as inhibitors; purified FLuc, Km substrates, luminescence inhibition; Luciferin 4-monooxygenase (Photinus pyralis), P08659; 360,000 compounds, 6.9% hits; also: nearly all actives have a fitted effect of over 55% in size
Target sequence (P08659 whole entry, looked up): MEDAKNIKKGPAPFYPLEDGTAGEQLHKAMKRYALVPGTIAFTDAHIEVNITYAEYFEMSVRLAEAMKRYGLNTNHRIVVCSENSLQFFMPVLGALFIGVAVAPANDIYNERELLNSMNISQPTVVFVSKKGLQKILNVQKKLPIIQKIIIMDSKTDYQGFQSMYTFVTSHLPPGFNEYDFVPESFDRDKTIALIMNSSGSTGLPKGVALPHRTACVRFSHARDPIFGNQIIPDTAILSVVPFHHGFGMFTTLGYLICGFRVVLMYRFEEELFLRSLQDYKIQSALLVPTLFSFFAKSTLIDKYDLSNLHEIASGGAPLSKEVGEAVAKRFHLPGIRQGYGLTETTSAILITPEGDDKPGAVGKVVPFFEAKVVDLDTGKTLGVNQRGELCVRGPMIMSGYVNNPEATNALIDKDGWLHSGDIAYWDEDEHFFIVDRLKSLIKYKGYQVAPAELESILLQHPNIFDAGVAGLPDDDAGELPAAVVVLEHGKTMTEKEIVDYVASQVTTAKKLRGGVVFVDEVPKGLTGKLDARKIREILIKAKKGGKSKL
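Biochemical qHTS of compounds, final roughly 60 µM downward over six points, against 10 nM purified firefly luciferase using Km concentrations of substrates (10 uM D-luciferin, 10 uM ATP) in Tris acetate pH 7.5 buffer; luminescence output.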
Each line names hits and unclear results; the compound was inactive in the other large screens. Compounds with a hit are over-represented: about 7.4% of the library has one in this group of screens. Calls follow the shape of the dose curve; as a rule, active = well fitted curve in the direction sought with a large enough effect; inconclusive = small, poorly fitted or top-dose-only effect, or another doubt; inactive = no such curve, though single readings can be large; an effect the other way counts as inactive or inconclusive.

O=C(N/N=C/c1cccc2ccccc12)c1cc(C2CC2)[nH]n1	FLuc modulator 10.7µM (no result: SMN2 splice enh)
COc1ccccc1CNC(=O)CN1C(=O)COc2ccc(S(=O)(=O)N3CCCCC3)cc21	none (no result: SMN2 splice enh)
Cc1ccc(-c2nnc(Nc3ccc(O)cc3)c3ccccc23)cc1S(=O)(=O)NC(C)(C)CO	FLuc modulator 19µM (no result: ELG1 genotoxic, NPC1 promoter act, Rab9 promoter act)
O=C(O)CCCN1C(=O)/C(=C/C=C/c2ccco2)SC1=S	FLuc modulator 27µM (no result: SMN2 splice enh)
O=C(NC1=NCCS1)c1cc(-c2cccs2)nc2ccccc12	FLuc modulator 12µM (no result: SMN2 splice enh)
CCn1nc(NS(=O)(=O)c2ccc(NC(C)=O)cc2)c2cc3cc(C)ccc3nc21	FLuc modulator 11µM (no result: SMN2 splice enh)
CN(C(=O)c1cccc(NC(=O)Cc2ccc([N+](=O)[O-])cc2)c1)C1CCCCC1	none (no result: SMN2 splice enh, NPC1 promoter act, Rab9 promoter act, FLuc modulator)
COc1ccccc1CNC(=O)[C@@H]1CCCN1S(=O)(=O)c1ccccc1F	none (no result: SMN2 splice enh)
CN1c2ccccc2C(C)(C)C12CC(c1cccc(S(=O)(=O)N3CCCC3)c1)=NO2 (centres undefined)	SMN2 splice enh inconclusive
O=C1OCCN/C1=C\C(=O)c1ccccc1	none (no result: SMN2 splice enh)
Cc1ccnc2c1ccc1ccccc12	FLuc modulator 17µM (no result: SMN2 splice enh)
Cc1nnc(Nc2ccc3c(c2)OCO3)c2ccccc12	ELG1 genotoxic inconclusive, NPC1 promoter act inconclusive, Rab9 promoter act inconclusive, FLuc modulator 15µM
NC(=O)C1CCN(c2nc(-c3ccc(Br)cc3)cs2)CC1	ELG1 genotoxic 6.51µM, SMN2 splice enh 3.98µM, NPC1 promoter act inconclusive, Rab9 promoter act 2.51µM
CCOCCCNC(=O)c1c[nH]c2ccc(S(=O)(=O)Nc3cccc(OC)c3)cc2c1=O	none
Cc1ccc(-n2nnc(-c3cc4ccccc4nc3Cl)n2)cc1	ELG1 genotoxic inconclusive, NPC1 promoter act inconclusive, Rab9 promoter act 4.5µM, FLuc modulator 6µM (no result: SMN2 splice enh)
O=C(O)/C=C/c1cnn(-c2ccccc2)c1	SMN2 splice enh 2µM, NPC1 promoter act inconclusive, Rab9 promoter act 0.45µM, FLuc modulator 1.5µM
O=C(Cc1cccs1)Nc1ccc(F)cc1	none (no result: SMN2 splice enh)
CCOC(=O)Cc1nn(CC)c(=O)c2ccccc12	none (no result: SMN2 splice enh)
COc1ccccc1CNC(=O)CSc1ncc(S(=O)(=O)c2ccc(C)c(Cl)c2)c(=O)[nH]1	FLuc modulator 13µM (no result: ELG1 genotoxic, SMN2 splice enh, NPC1 promoter act, Rab9 promoter act)
Cc1ccc2[nH]c3c(N4CCOCC4)ncnc3c2c1	FLuc modulator 17µM
Cc1ccc(NC(=O)c2ccc(CNc3c(N4CCOCC4)c(=O)c3=O)cc2)cc1	FLuc modulator 15µM
CCOC(=O)c1cnn2c(C)cc(-c3ccc(F)cc3)nc12	ELG1 genotoxic inconclusive, SMN2 splice enh 11.2µM, NPC1 promoter act 2.82µM, Rab9 promoter act 3.55µM, FLuc modulator 12µM
O=C(c1ccccc1-c1nc(-c2ccccc2)no1)N1CCCC1	SMN2 splice enh inconclusive, FLuc modulator 26.9µM
COc1cccc(CC2(CO)CCN(Cc3cccn3-c3cccnc3)CC2)c1	none
N#Cc1ccc(-c2csc(N3CCC(C(N)=O)CC3)n2)cc1	none (no result: ELG1 genotoxic, SMN2 splice enh, NPC1 promoter act, Rab9 promoter act)
CN(CC(=O)Nc1ccccc1C(F)(F)F)C(=O)c1ccc(-c2ccc(Cl)cc2)o1	FLuc modulator inconclusive (no result: SMN2 splice enh)
COc1ccc(Cc2nc(C(=O)Nc3ccc(Cl)cc3)cs2)cc1	ELG1 genotoxic inconclusive, FLuc modulator inconclusive
NC(=O)c1sc2nc(-c3cccnc3)ccc2c1N	FLuc modulator inconclusive (no result: SMN2 splice enh)
COc1ccc(N=Nc2ccc3ccccc3c2)c(O)c1	ELG1 genotoxic 0.92µM, NPC1 promoter act 3.2µM, Rab9 promoter act 4µM, FLuc modulator 0.38µM (no result: SMN2 splice enh)
O=C(NN=C1c2ccccc2-c2ccccc21)c1ccccn1	FLuc modulator 5.36µM
CN(C)S(=O)(=O)c1cccc(NC(=O)c2cc3ccccc3o2)c1	Rab9 promoter act inconclusive, FLuc modulator 8.49µM
O=C(c1cc(-c2ccc3c(c2)OCO3)on1)N1CCOCC1	ELG1 genotoxic 0.58µM, SMN2 splice enh 0.5µM, NPC1 promoter act 0.4µM, Rab9 promoter act 0.63µM, FLuc modulator 1.5µM
CN1CCC[C@H]1CCNC(=O)c1c(-c2ccsc2)sc2ccccc12	none (no result: SMN2 splice enh, NPC1 promoter act, Rab9 promoter act, FLuc modulator)
